Compound activity deposited in PubChem BioAssay by several laboratories.
Peg3 prom inh: inhibitors of Peg3 promoter. inhibition, % at 20 µM. 360,000 tested, 1.7% active. AID 588405. HeLa PEG-Prom luciferase reporter, luminescence, overnight;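 active = inhibition of at least 50% at 20 µM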
TWEAK-Fn14 inh: blocks TWEAK-Fn14 interaction in a reporter cell assay; TWEAK-stimulated Fn14 reporter cells, luciferase luminescence, 8 h; inhibition, % at 10 µM; 360,000 tested, 2% active; AID 1159606; in the data active = inhibition above about 50%
TROY NFkB inh: inhibitors of TROY-dependent NF-kB signaling; Q293 LMP1-TROYcd NF-kB luciferase reporter, 4 h; inhibition, % at 10 µM; 360,000 tested, 0.98% active; AID 1347056;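 active = compounds whose plate-normalised and pattern-corrected inhibition of the luciferase reporter signal at the single screening dose is 50% or more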
Shn3 3UTR inh: Schnurri-3 reporter inhibition in Clone20 osteoblasts; Clone20 osteoblast Shn3 3'UTR firefly luciferase, 24 h; inhibition, % at 12.5 µM; 360,000 tested, 0.52% active;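 active = mean inhibition of at least 75% with every replicate also reaching 75%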
EBV LMP1 NFkB: Epstein-Barr LMP1 NF-kappaB reporter inhibition. 350,000 tested, 0.69% active. LMP1-induced NF-kappaB luciferase reporter cells, luminescence. inhibition, % at 12.5 µM; in the data active = inhibition above about 41%
MITF TRPM1 inh: reduces MITF-dependent TRPM1 promoter luciferase signal | 330,000 tested, 0.83% active | SK-MEL-5 TRPM1 promoter luciferase, 24 h | AID 488899 | inhibition, % at 12.5 µM;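 active = mean inhibition across replicates of 60% or more, whatever share of single replicates reaches that level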
Large screens that a line does not name were inactive. Hits are enriched below; roughly 4.1% of the tested compounds scored in any of these assays.

COCCOC(=O)C1=C(C)NC(=O)NC1c1ccc(-c2ccc(F)cc2)o1 (centres undefined)	none
CSc1ccc(Cl)c(C(=O)Nc2ccc(Cl)cn2)c1	none
COc1ccc(/C=C2\Oc3ccccc3C2=O)cc1	TWEAK-Fn14 inh 65
COC(=O)CCNCCSc1nnc(-c2ccco2)n1Cc1ccccc1	none
CCCCCCNC(=O)OC12CN(C(=O)OC(C)C)N(C(=O)OC(C)C)CC1(O)CN(S(=O)(=O)c1ccc(C)cc1)C2 (centres undefined)	Peg3 prom inh 84 (no result: MITF TRPM1 inh)
COc1cc2cc(C(=O)N/N=C/c3ccccc3Cl)[nH]c2cc1OC	TWEAK-Fn14 inh 51.6
Cc1ccc(Nc2nc(CSc3nnc(-c4cccnc4)n3-c3ccccc3C)cs2)cc1	TWEAK-Fn14 inh 53, TROY NFkB inh 51
Cc1csc(NC(=O)c2cc3c(s2)CCCC3)n1	TWEAK-Fn14 inh 71.1
CCOc1ccccc1NC(=O)N1CCCC(c2nc(-c3ccc(C)o3)no2)C1 (centres undefined)	none
O=S(=O)(NCc1ccco1)N1CCOCC1	none
O=C(Nc1nnc(C2CC2)s1)c1ccc(Cl)c(S(=O)(=O)N2CCc3ccccc3C2)c1	TROY NFkB inh 56
Cc1ccc(C(C)C)c(OCc2nn(CC(=O)c3ccc(OC(F)F)cc3)c3[n+]2CCCCC3)c1	Peg3 prom inh 105, MITF TRPM1 inh 102
Cc1ccc(S(=O)(=O)N2C[C@H]3C(=O)C[C@@H](c4ccccc4)N(S(=O)(=O)c4ccc(Br)cc4)[C@H]3C[C@H]2c2ccccc2)cc1	none (no result: EBV LMP1 NFkB, MITF TRPM1 inh)
Cc1csc(NC(=O)c2cc3c(s2)CCCCC3)n1	Peg3 prom inh 57.7, TWEAK-Fn14 inh 94.6, TROY NFkB inh 76.6
Cc1ccc(N(CC(=O)NCC2CCCO2)C(=O)CCC(=O)Nc2cc(C)on2)cc1 (centres undefined)	none
N#C/C(=N\Nc1ccc(S(=O)(=O)N2CCCCC2)cc1)C(N)=S	TWEAK-Fn14 inh 50
CC(=O)N1c2ccc(S(=O)(=O)N3CCC(C(=O)Nc4cccc(C)c4)CC3)cc2CC1C (centres undefined)	none
O=C(O)c1ccc(/C=N/NC(=O)c2cc3c(ccc4ccccc43)o2)cc1	TROY NFkB inh 63.2
O=[N+]([O-])c1cc(C(F)(F)F)cc([N+](=O)[O-])c1NCCNC(=S)Nc1ccc(Cl)c(Cl)c1	Peg3 prom inh 53, TROY NFkB inh 58 (no result: Shn3 3UTR inh)
COC(=O)c1c(NC(=S)Nc2ccc(C(=O)N3CCOCC3)cc2)sc2c1CCC2	none
COc1cc(/C=N\NC(=O)c2ccc(Cn3nc([N+](=O)[O-])c(Cl)c3C)o2)ccc1O	none
Cc1cc(Nc2cccc(Cl)c2)nc(N2CCOCC2)n1	TWEAK-Fn14 inh 92.5, TROY NFkB inh 90.6
COc1ccc(C(=O)CC(=O)C(=O)Nc2ccc(Cl)cc2)cc1	none
Cc1cc(C)n(CC(=O)NNC(=O)C2CC(=O)N(Cc3ccccc3Cl)C2)n1 (centres undefined)	none
Cc1nn2cc(-c3ccccc3)nc2s1	TWEAK-Fn14 inh 57
N=c1c2c(ncn1Cc1ccco1)Oc1ccc3ccccc3c1C2c1ccccc1 (centres undefined)	Peg3 prom inh 57
COc1ccc(-c2[nH]ncc2CNC(C)CCn2cccn2)c(F)c1 (centres undefined)	none
CC(Sc1nnc(C(C)Oc2ccc(F)cc2)o1)C(=O)NCc1ccc2c(c1)OCO2 (centres undefined)	none (no result: MITF TRPM1 inh)
O=c1c2cc([N+](=O)[O-])cc([N+](=O)[O-])c2[nH]n1-c1ccccc1	none
COC(=O)CSc1nnc(-c2sc3ccccc3c2Cl)o1	TWEAK-Fn14 inh 64 (no result: Shn3 3UTR inh)
Cn1cccc1-c1cc(C(=O)N2CCc3c([nH]c4ccccc34)C2c2ccccn2)[nH]n1 (centres undefined)	EBV LMP1 NFkB 55.4
C/C=C\C=C\C(=O)Nc1cccc(C2=NOC3(C2)C[C@@H](C(N)=O)N(C(=O)C(c2ccccc2)c2ccccc2)C3)c1 (some centres undefined)	none
Cc1ccc(-c2nn(-c3ccccc3)cc2NC(=O)CCl)cc1	Peg3 prom inh 105
CC(C)Cn1nc(C(=O)Nc2nnc(C3CC3)s2)c2ccccc2c1=O	none
COc1cccc(C(=O)NCCNC(=O)c2ccco2)c1	none
Cc1ccc2sc(N(CCCN(C)C)C(=O)CN3C(=O)c4ccccc4C3=O)nc2c1C	none
O=C(c1ccc(COc2ccccc2Cl)o1)N1CCCC1	EBV LMP1 NFkB 46.6
CCCNS(=O)(=O)c1ccc(CCC(=O)N2CCN(c3ccc(F)cc3)CC2)cc1	none
COc1ccc(C2C(C(=O)c3ccccc3)=C(C)Nc3nc4ccccc4n32)c(OC)c1 (centres undefined)	TWEAK-Fn14 inh 76, TROY NFkB inh 53 (no result: MITF TRPM1 inh)
Cc1cccc2sc(N(CCCN(C)C)C(=O)c3sc4ccccc4c3Cl)nc12	none
NC(=S)NN=Cc1nccc2c(C(F)(F)F)cccc12	EBV LMP1 NFkB 62 (no result: MITF TRPM1 inh)
COc1ccc(-c2cc(C(=O)OCC(=O)NC3CC3)c3ccccc3n2)cc1	none
Oc1ccc(C[C@H]2CN([C@@H](Cc3cccc(O)c3)CN3CCC[C@@H]3CN3C(=S)NC[C@@H]3Cc3ccccc3)C(=S)N2CC2CCCCC2)cc1	Peg3 prom inh 105.0, TWEAK-Fn14 inh 55.5 (no result: EBV LMP1 NFkB, MITF TRPM1 inh)
COc1cccc(-c2nnc3sc(C4CCCCC4)nn23)c1	TWEAK-Fn14 inh 64, TROY NFkB inh 52, EBV LMP1 NFkB 45
CN(CC(=O)Nc1c(Cl)cccc1Cl)C(=O)c1cc(-c2cccs2)nn1-c1ccccc1	none
CN(CCc1ccccc1)C(=O)c1ccc(NC(=O)Cc2ccc(NC(=O)C3CCN(C(=O)CCc4ccccc4)CC3)cc2)cc1	TWEAK-Fn14 inh 55
CC(C)(C)C1C/C(=C/c2ccccn2)C(=O)/C(=C/c2ccccn2)C1 (centres undefined)	Peg3 prom inh 102, Shn3 3UTR inh 95, EBV LMP1 NFkB 86, MITF TRPM1 inh 102
Cc1[nH]n2c(=O)cc(-c3ccc([N+](=O)[O-])cc3)nc2c1-c1ccccc1	Peg3 prom inh 58
CC(C)Nc1nc(Nc2ccccc2Cl)c2sccc2n1	TWEAK-Fn14 inh 64.5 (no result: EBV LMP1 NFkB, MITF TRPM1 inh)
COc1ccc(NC2=Nc3ccccc3N3C2=Nc2c(c(C)nn2-c2ccc(C)cc2)C3c2cccnc2)cc1 (centres undefined)	none
CCC1CCCCN1C(=O)c1cc(COc2ccc3ncccc3c2)on1 (centres undefined)	Shn3 3UTR inh 88
Cc1cc(C)c2nc(N3CCC(C(=O)NCC4CCCO4)CC3)sc2c1 (centres undefined)	none
CC(C)CCCC(C)CCOC(=O)CN1CCCC1 (centres undefined)	TWEAK-Fn14 inh 68
Cn1nc(C(C)(C)C)cc1N1C(=O)CCC1(C)C(=O)NCc1ccccc1 (centres undefined)	none (no result: EBV LMP1 NFkB, MITF TRPM1 inh)
Nc1c(Cl)cnn(-c2ccccc2)c1=O	none (no result: EBV LMP1 NFkB, MITF TRPM1 inh)
Fc1ccc(CSc2ncnc3scc(-c4ccccc4)c23)cc1	none
